An excerpt weighted towards active compounds, which were near 4.2% of everything screened.
Mac1 fbg enh: enhancers of CD11b/CD18 adhesion to fibrinogen, primary screen, K562 cells, luminescence; Integrin beta-2 (Homo sapiens) + Integrin alpha-M (Homo sapiens), P05107+P11215; ATPlite luminescence; activation, % at 10 µM; hit rate 0.07% among 93,000; AID 1499, 2009;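 active = 10 µM primary screen giving 50% or more activity, confirmed by 40% or more on retest at that dose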
CD11b adhes inh: inhibitors of CD11b/CD18 adhesion to fibrinogen, primary screen, K562 cells, luminescence; ATPlite luminescence; Mn2+ added to activate the integrin; inhibition, % at 10 µM; hit rate 0.54% among 93,000; AID 1497, 2009;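 active = primary inhibition of 50% or more at 10 µM, then 40% or more on retest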
Cav3 T inh: Cav3.2 calcium influx blockers – cell-based, Fluo-4 calcium fluorescence, FDSS, MLSMR library, primary screen | Voltage-dependent T-type calcium channel subunit alpha-1H (Homo sapiens), O95180 | Cav3.2-expressing cells; active compounds read low | B-score at 10 µM | hit rate 4% among 100,000;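 active = single-dose well whose peak fluorescence ratio is a statistical outlier from its plate by either plate-standardised score or position-corrected B-score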
PTK2B oligo ant: antagonists of Pyk2 self-association, primary screen, Q293 cells, FERM NanoBiT luminescence, HTS; Protein-tyrosine kinase 2-beta (Homo sapiens), Q14289; active compounds read low; z-score (the deposit names both 25 µM and 10 µM); hit rate 0.83% among 99,000; AID 1347419, 2020;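 active = Z-score of -3 or lower, scaled per plate to the spread of control and sample wells; inactive = z-score above -3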;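 also: negative z-score means lost luminescence so less FERM oligomerization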
E coli RNAP: E. coli RNAP inhibitors, biochemical. DNA-directed RNA polymerase subunit beta (Escherichia coli (strain K12)), P0A8V2. E. coli RNA polymerase, fluorescence transcription assay. inhibition, %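 (tested at 10 µM)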. hit rate 0.2% among 62,000; in the data active = inhibition above about 20%;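 also: 0% = enzyme without compound and 100% = no enzyme blank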
Numbers without * were called inactive; . = no result shown.

SMILES	Mac1 fbg enh	CD11b adhes inh	Cav3 T inh	PTK2B oligo ant	E coli RNAP
COc1ccc(-c2nc(NC(=O)Cn3ccc(C(F)(F)F)n3)sc2C)cc1	-1	-1	-7.6*	-0.01	.
Cc1cccc(NC(=O)c2nc(-c3ccccc3)n(-c3ccccc3)n2)c1C	-3	6	-6.6*	-2.2	.
CCOC(=O)Cc1csc(NC(=O)CCCCCN2C(=O)c3ccccc3C2=O)n1	.	.	-1.4	-0.5	.
O=C(CSc1nc(-c2ccccc2)c(-c2ccccc2)[nH]1)N1CCN(S(=O)(=O)c2ccccc2)CC1	1	1	-6*	-1.3	.
CN(C)S(=O)(=O)c1ccc(Cl)c(NC(=O)CSc2nc3ccccc3c(=O)n2CCCN2CCOCC2)c1	.	.	.	-0.05	.
Cc1ccc(NC(=O)/C(=C\C=C\c2ccccc2)NC(=O)c2ccccc2)cc1	17	-6	-5.3*	-1.1	.
Cc1nn(Cc2ccc(C(=O)Nc3ccccc3C(F)(F)F)o2)c(C)c1Br	.	.	-2.4	-1.3	.
COc1cccc(C(=O)Nc2nnc(-c3cccs3)o2)c1	-1	8	.	.	6
CC(=O)N1CCc2cc(S(=O)(=O)NC(CC(C)C)C(=O)N3CCn4c3nc3ccccc34)ccc21 (configuration not stated)	2	-24	0.99	-3.7*	7
CCOc1ccccc1-n1c(SCC(=O)Nc2nccs2)nnc1-c1ccoc1C	-2	-10	-7.2*	-1.9	-2
CCn1c(SCC(=O)Nc2oc(-c3ccccc3)c(-c3ccccc3)c2C#N)nnc1-c1cc(OC)cc(OC)c1	-4	-2	-2.6	-1.6	.
Cc1cccc(-c2cc(C(=O)NCc3ccccn3)c3ccccc3n2)c1	1	12	.	.	.
COc1ccc(NC(=O)CC(c2ccc(F)cc2)c2ccc(OC)cc2)cc1 (configuration not stated)	2	4	.	.	.
Nc1nc(SCC(=O)Nc2ccccc2Sc2ccc(Cl)cc2)n[nH]1	.	.	-5.9*	-0.21	.
COc1ccc(C2CC(c3ccccc3)n3nnnc3N2)cc1 (configuration not stated)	-1	-5	-0.012	0.52	.
CCOC(=O)Cc1csc(NC(=O)CSc2nnnn2-c2ccc(F)cc2)n1	-5	7	-4.5*	-0.37	6
CCCOc1ccc(N2C(=O)CC(N(CCC)C(=O)CCC(=O)O)C2=O)cc1 (configuration not stated)	-6	2	-0.18	-0.2	3
COc1cccc(C2C3(C#N)C(N)=NC(OC)(OC)C23C#N)c1 (configuration not stated)	.	.	-0.36	0.2	.
COc1cc(NC(=O)c2ccc3c(c2)OCO3)c2ncccc2c1	.	.	0.84	-0.07	9
Cc1ccc(S(=O)(=O)Nc2ccc(=O)n(Cc3ccc(Cl)c(Cl)c3)c2)cc1	.	.	-2.5	0.28	.
CSc1ccc(S(=O)(=O)NCc2ccc(Cl)cc2Cl)cc1	-2	-9	-0.16	0.31	.
CCC(C)NS(=O)(=O)c1ccc(S(=O)(=O)N2CCCC3(CCCCC3)C2)cc1 (configuration not stated)	-8	96	-6.3*	-0.66	.
COC(=O)[C@@H]1C[C@@H]2CC[C@@H](O)C[C@@H]2N1Cc1ccccc1OS(=O)(=O)c1ccc(C)cc1	.	.	0.44	.	.
COc1ccc(C(=O)Nn2cnc3scc(-c4cccs4)c3c2=O)c(O)c1	.	.	-9*	-1.3	8
COC(=O)c1ccc(/C(O)=C(\C#N)c2nc3ccccc3s2)cc1	-10	103*	-2.8	0.59	9
SMILES	Mac1 fbg enh	CD11b adhes inh	Cav3 T inh	PTK2B oligo ant	E coli RNAP
O=C(CSc1ccc(Cl)cc1Cl)N1CCC(c2nc3ccccc3s2)CC1	.	.	-1.4	-0.23	.
Cc1noc(C)c1CSc1nc2ccccc2nc1NS(=O)(=O)c1ccc(Cl)cc1	-8	98*	-8.1*	-0.92	8
CCCCOc1ccc(Cl)cc1CSc1nnc(CC)n1N	1	-26	-0.24	-0.91	.
Cc1cc(C)c(C(=O)COC(=O)c2cc([N+](=O)[O-])ccc2NCCO)cc1C	1	15	.	.	.
O=c1[nH]c(CSc2nnc(COc3ccccc3)n2-c2ccccc2)nc2ccccc12	-4	3	-3.9*	-0.17	9
O=C(Nc1cccc(N=Cc2cc(Cl)cc(Br)c2O)c1)c1ccco1	-1	-13	.	.	.
Cc1cccc(NC(=O)CN2NS(=O)(=O)c3ccccc3C2=O)c1	-2	9	0.0041	-0.89	.
COc1cccc(C(=O)Nc2nnc(-c3ccc(Cl)cc3)o2)c1	.	.	-5.4*	.	-2
COc1ccccc1/C=N/NC(=O)CC(=O)Nc1ccc(Cl)c(Cl)c1	3	3	-5.3*	-0.47	.
CCCNC(=O)NC(=O)CSc1nc2cc(C(=O)OC)ccc2c(=O)n1-c1ccccc1	2	-6	0.65	-3.1*	.
CCOc1ccc(C2CC(c3cccc(OC)c3OC)n3nnnc3N2)cc1Cl (configuration not stated)	10	-1	-4.1*	-1.9	9
CCOC(=O)c1cccc(NC(=O)CN(c2ccc(C)cc2)S(=O)(=O)c2c(C)n[nH]c2C)c1	0	-2	-1.2	-3*	5
COc1ccc(-c2cc3ccccc3n2CC(O)Cn2nc(C)cc2C)cc1 (configuration not stated)	3	25	-6.4*	-0.77	0
Cc1c(Cl)c([N+](=O)[O-])nn1Cc1ccc(C(=O)N/N=C\c2cccc(Br)c2)o1	.	.	-6.4*	-1.7	.
CCC(=O)NCCSc1c[nH]c2ccccc12	-3	6	0.11	0.4	-1
CCCCC1=NN2C(=N)CC(=O)N=C2S1	.	.	0.022	0.19	.
CN(C)/C=C(/C#N)C(=O)c1cccc(Oc2ccc(C(C)(C)C)cc2)c1	-8	82*	-1.3	-1.6	.
CN(C)c1ccc(-c2nc3ccccc3n2C)cc1	-8	78*	0.11	1.5	-4
COCCCNC(=O)C(=O)N/N=C/c1ccc(OCC(=O)Nc2cccc(Cl)c2C)c(OC)c1	.	.	-0.15	-0.09	.
Cc1cccc(OCc2nnc(SCC(=O)N(C(C)C)C(C)C)n2Cc2ccco2)c1C	-2	3	-6.6*	-0.87	-3
COc1ccccc1C1C(C(=O)NCc2ccccc2)=C(C)Nc2ncnn21 (configuration not stated)	-1	8	0.92	1.2	-5
O=C(c1ccco1)N1CCN(c2nc(C3CC3)nc3c2nnn3Cc2ccccc2Cl)CC1	.	.	-1.9	-0.91	.
